The values that follow come from ChEMBL document CHEMBL4513141, “CO-ADD screening of NIH (USA) - Clinical Collection” (2021).

“And” between values parts separate entries of the source, which are not always exact repeats. Equal entries are not always repeated. Results with a measured potency or affinity are listed apart.

Broadly, the Inhibition is the drop in the measured response relative to a control, in per cent.

Test [1] has as its system Staphylococcus aureus. The note with it: Concentration 20 uM, ASSAY_TEST Inhibition of Bacterial Growth, detection method Absorption (OD600), MEDIA CAMHB, plate type 384well, NBS, CORNING #3640, time 18 hr.
The subject of test [2] is Escherichia coli. The note with it: Concentration 20 uM, ASSAY_TEST Inhibition of Bacterial Growth, detection method Absorption (OD600), MEDIA CAMHB, plate type 384well, NBS, CORNING #3640, time 18 hr.

For `COC(=O)[C@H](c1ccccc1Cl)N1CCc2sccc2C1` [CLOPIDOGREL], the Inhibition is on record as 12.7% in test [1] and -0.51% in test [2].

Regarding `CCCCNc1cc(C(=O)O)cc(S(N)(=O)=O)c1Oc1ccccc1` [BUMETANIDE], the Inhibition in test [1] worked out at 10.97%; in test [2] it was 5.78%.

As for `COc1ccc(C(=O)NCc2ccc(OCCN(C)C)cc2)cc1OC.Cl`, the Inhibition is given as -18.22% in test [1] and 2.89% in test [2].

With `Cc1sc(N)c(C(=O)c2cccc(C(F)(F)F)c2)c1C`, the Inhibition in test [1] is listed as 5.2%; in test [2] it was -1.03%.

With `Cc1ccc(-c2cc(C(F)(F)F)nn2-c2ccc(S(N)(=O)=O)cc2)cc1` [CELECOXIB], the Inhibition in test [1] is on record as 5.39%; in test [2], 6.38%.

For `Cl.O[C@@H](c1cc(C(F)(F)F)nc2c(C(F)(F)F)cccc12)[C@H]1CCCCN1`, the figures for the Inhibition in test [1] and in test [2] were 36.85% and 7.08%, respectively.

As to `CCCCNC(=O)NS(=O)(=O)c1ccc(C)cc1` [TOLBUTAMIDE], the Inhibition in test [1] was found to be 4.92%; in test [2], 0.97%.

Take `O=C1Nc2ccc(Cl)cc2[C@@](C#CC2CC2)(C(F)(F)F)O1` [EFAVIRENZ]: the figures for the Inhibition in test [1] and in test [2] were 10.66% and -2.05%, respectively.

Take `CN(C)CCCN1c2ccccc2CCc2ccccc21.Cl` [IMIPRAMINE HYDROCHLORIDE]: the Inhibition is listed as 8.95% in test [1] and -1.44% in test [2].

Consider `CC(N)(Cc1ccc(O)c(O)c1)C(=O)O` (stereo not drawn) [METHYLDOPA (RACEMIC)], for which the values for the Inhibition in test [1] and in test [2] were -29.5% and 7.2%, respectively.

With `Cc1cccc(Nc2ccccc2C(=O)O)c1C` [MEFENAMIC ACID], the Inhibition in test [1] was determined as 15.6%; in test [2], 6.03%.

Consider `Nc1ncnc2c1ncn2[C@@H]1O[C@H](CO)C[C@@H]1O.O`, for which the Inhibition came out at 7.37% in test [1] and 1.02% in test [2].

Regarding `CC1(C)O[C@@H]2C[C@H]3[C@@H]4CCC5=CC(=O)C=C[C@]5(C)[C@@]4(F)[C@@H](O)C[C@]3(C)[C@]2(C(=O)CO)O1` [TRIAMCINOLONE ACETONIDE], the Inhibition is 7.65% in test [1] and 3.69% in test [2].

In the case of `Clc1ccc2c(c1)C(N1CCNCC1)=Nc1ccccc1O2` [AMOXAPINE], the Inhibition in test [1] is given as 3.79%; in test [2], 7%.

`Cc1ccccc1C(OCCN(C)C)c1ccccc1.Cl` (stereo not given) [ORPHENADRINE HYDROCHLORIDE]: the Inhibition in test [1] is on record as 13.17%; in test [2], -1.64%.

`Cn1ccnc1S` [METHIMAZOLE]: the results for the Inhibition in test [1] and in test [2] were 17.02% and 5.86%, respectively.

`CN(C)CCCN1c2ccccc2CCc2ccc(Cl)cc21.Cl` [CLOMIPRAMINE HYDROCHLORIDE]: the Inhibition in test [1] is on record as 14.19%; in test [2] it was 7.04%.

Take `CC[C@@]1(O)C(=O)OCc2c1cc1n(c2=O)Cc2cc3c(CN(C)C)c(O)ccc3nc2-1.Cl` [TOPOTECAN HYDROCHLORIDE]: the Inhibition is given as 12.09% in test [1] and 3.87% in test [2].

In the case of `C[C@@H]1C[C@H]2[C@@H]3CCC4=CC(=O)C=C[C@]4(C)[C@@]3(F)[C@@H](O)C[C@]2(C)[C@@]1(O)C(=O)CO` [DEXAMETHASONE], the Inhibition was -14.23% and -13.77% in test [1] (20 µM); 5.83% and 4.46% in test [2] (20 µM).

For `Cl.Clc1ccc2nsnc2c1NC1=NCCN1` [TIZANIDINE HYDROCHLORIDE], the Inhibition in test [1] is given as -18.93%; in test [2], 6.6%.

For `NCC(=O)CCC(=O)O` [AMINOLEVULINIC ACID], the Inhibition in test [1] is on record as 8.53%; in test [2] it was 5.31%.

As to `CC(=O)O.NCc1ccc(S(N)(=O)=O)cc1` [MAFENIDE ACETATE], the Inhibition turned out to be 12.98% in test [1] and 1.36% in test [2].

Consider `CNCC[C@@H](Oc1ccccc1C)c1ccccc1.Cl` [ATOMOXETINE HYDROCHLORIDE], for which the Inhibition in test [1] was -21.69%; in test [2], 5.13%.

Consider `C[C@]12C[C@H](O)[C@H]3[C@@H](CCC4=CC(=O)CC[C@@]43C)[C@@H]1CC[C@@H]2C(=O)CO` [CORTICOSTERONE], for which the results for the Inhibition in test [1] and in test [2] were 12.8% and 2.35%, respectively.

For `COc1ccccc1OCC(O)COC(N)=O` (stereo not given) [METHOCARBAMOL], the Inhibition was 12.79% in test [1] and -0.64% in test [2].

In the case of `C[C@]12CC[C@@H]3c4ccc(O)cc4CC[C@H]3[C@@H]1CC[C@@H]2O` [ESTRADIOL], the Inhibition in test [1] is 2.2%; in test [2] it was -0.2%.

Turning to `Cl.Clc1ccccc1CN1CCc2sccc2C1` [TICLOPIDINE HYDROCHLORIDE], the figures for the Inhibition in test [1] and in test [2] were 6.77% and 1.84%, respectively.

As for `CC(C)c1ccc2c(c1)c(SC(C)(C)C)c(CC(C)(C)C(=O)O)n2Cc1ccc(Cl)cc1`, the Inhibition worked out at 10.09% in test [1] and 5.68% in test [2].

On to `CO[C@H]1O[C@@H]2O[C@@]3(C)CC[C@H]4[C@H](C)CC[C@@H]([C@H]1C)[C@@]24OO3`, for which the results for the Inhibition in test [1] and in test [2] were 8.78% and 13.66%, respectively.

Turning to `CCCc1nc(C)c2c(O)nc(-c3cc(S(=O)(=O)N4CCN(CC)CC4)ccc3OCC)nn12.O=C(O)CC(O)(CC(=O)O)C(=O)O`, the Inhibition in test [1] is reported as 14.18%; in test [2], -4.2%.

`COC(=O)C1=C(C)NC(C)=C(C(=O)OC(C)C)C1c1cccc2nonc12` (stereo not given) [ISRADIPINE]: the Inhibition is 14.31% in test [1] and -0.09% in test [2].

On to `CC(=O)NCCCCCCNC(C)=O` [HEXAMETHYLENEBISACETAMIDE], for which the Inhibition in test [1] is reported as -6.23%; in test [2] it was 3.8%.

Turning to `O=C(O[C@H]1[C@H](Oc2ccccc2COC(=O)C2(O)C=CCCC2=O)O[C@H](CO)[C@@H](O)[C@@H]1O)c1ccccc1` (stereo not given in full) [TREMULACIN], the figures for the Inhibition in test [1] and in test [2] were 15.86% and 0.23%, respectively.

On to `CC1CNc2c(cccc2S(=O)(=O)N[C@@H](CCCNC(=N)N)C(=O)N2CC[C@@H](C)C[C@@H]2C(=O)O)C1` (stereo not given in full) [ARGATROBAN], for which the Inhibition in test [1] is recorded as 5.54%; in test [2], -1.85%.

On to `CC(N/C(=N\C#N)Nc1ccncc1)C(C)(C)C.O` (stereo not given), for which the Inhibition in test [1] is listed as -1.94%; in test [2], -6.33%.

As for `Cn1nnc2c(C(N)=O)ncn2c1=O` [TEMOZOLOMIDE], the Inhibition was found to be 8.98% in test [1] and 6.63% in test [2].

As to `COc1ccc(/C=C/C(=O)Nc2ccccc2C(=O)O)cc1OC`, the Inhibition in test [1] is 8.38%; in test [2], -3.33%.

For `CCC1=C[C@H]2CN(C1)Cc1c([nH]c3ccccc13)[C@@](C(=O)OC)(c1cc3c(cc1OC)N(C)[C@H]1[C@@](O)(C(=O)OC)[C@H](OC(C)=O)[C@]4(CC)C=CCN5CC[C@]31[C@@H]54)C2.O=C(O)C(O)C(O)C(=O)O.O=C(O)C(O)C(O)C(=O)O`, the Inhibition in test [1] turned out to be 13.36%; in test [2] it was 2.61%.

For `CN(CCOc1ccc(NS(C)(=O)=O)cc1)CCc1ccc(NS(C)(=O)=O)cc1` [DOFETILIDE], the Inhibition in test [1] is 11.97%; in test [2] it was 6.72%.

Take `COc1ccc(-c2cc(=O)c3c(OC)c(OC)c(OC)c(OC)c3o2)cc1OC` [NOBILETIN]: the values for the Inhibition in test [1] and in test [2] were 13.24% and -1.7%, respectively.

As for `C#C[C@]1(O)CC[C@H]2[C@@H]3CCc4cc(OC)ccc4[C@H]3CC[C@@]21C` [MESTRANOL], the Inhibition in test [1] is given as 8.43%; in test [2], -2.89%.

Consider `C=C1/C(=C\C=C2/CCC[C@]3(C)[C@@H]([C@H](C)CCCC(C)(C)O)CC[C@@H]23)C[C@@H](O)C[C@@H]1O` [CALCITRIOL], for which the Inhibition is listed as 3.12% in test [1] and 7.51% in test [2].

In the case of `Nc1c2c(nc3c1CCC3)CCCC2` [IPIDACRINE], the values for the Inhibition in test [1] and in test [2] were 16.52% and 5.57%, respectively.

Consider `CC(=O)OCC(=O)C12OC3(CCCC3)OC1CC1C3CCC4=CC(=O)C=CC4(C)C3(F)C(O)CC12C` (stereo not given), for which the Inhibition turned out to be 19.97% in test [1] and 7.38% in test [2].

As for `Nc1nc(Cl)nc2c1ncn2[C@H]1C[C@H](O)[C@@H](CO)O1` [CLADRIBINE], the Inhibition in test [1] was 6.87%; in test [2], 14.09%.

For the compound `CNCC[C@H](Oc1cccc2ccccc12)c1cccs1.Cl` [DULOXETINE HYDROCHLORIDE], the Inhibition is given as -17.99% in test [1] and 4.45% in test [2].

Turning to `Cc1ncc([N+](=O)[O-])n1CC(C)O` (stereo not given) [SECNIDAZOLE], the Inhibition in test [1] is recorded as 11.92%; in test [2], 5.99%.

In the case of `CCOC(=O)C1=C(C)NC(C)=C(C(=O)OC)C1c1cccc([N+](=O)[O-])c1` (stereo not given) [NITRENDIPINE], the values for the Inhibition in test [1] and in test [2] were 11.21% and -2.58%, respectively.

For `CS(=O)(=O)c1ccc(C2=C(c3ccccc3)C(=O)OC2)cc1` [ROFECOXIB], the Inhibition is 8.94% in test [1] and -7.03% in test [2].

Consider `Cc1cccc(Nc2ccncc2S(=O)(=O)NC(=O)NC(C)C)c1` [TORSEMIDE], for which the results for the Inhibition in test [1] and in test [2] were 4.19% and 6.8%, respectively.

With `CCOC(=O)[C@H](CCc1ccccc1)N[C@@H](C)C(=O)N1Cc2ccccc2C[C@H]1C(=O)O.Cl` [QUINAPRIL HYDROCHLORIDE], the values for the Inhibition in test [1] and in test [2] were 16.74% and 4.26%, respectively.

Consider `NC(N)=Nc1nc(CSCC/C(N)=N/S(N)(=O)=O)cs1` [FAMOTIDINE], for which the Inhibition was 6.96% in test [1] and 3.55% in test [2].

Take `CC(C)NCC(O)COc1ccc(CC(N)=O)cc1` (stereo not given) [ATENOLOL]: the values for the Inhibition in test [1] and in test [2] were 9.69% and 2.4%, respectively.

As for `Cl.O.OC[C@H]1O[C@@H](n2cnc3c(N[C@H]4CCC[C@@H]4O)ncnc32)[C@@H](O)C1O` (stereo not given in full), the Inhibition in test [1] was found to be 7.67%; in test [2], 1.98%.

Consider `OC[C@H]1O[C@@H](Oc2cc(O)cc(/C=C/c3ccc(O)cc3)c2)[C@H](O)[C@@H](O)[C@@H]1O` [PICEID], for which the figures for the Inhibition in test [1] and in test [2] were 5.5% and 8.13%, respectively.

For the compound `CN(C)CCCN1c2ccccc2Sc2ccc(Cl)cc21.Cl` [CHLORPROMAZINE HYDROCHLORIDE], the Inhibition stood at 10.22% in test [1] and 2.59% in test [2].

For `COC1=CC(=O)C[C@@H](C)[C@]12Oc1c(Cl)c(OC)cc(OC)c1C2=O` [GRISEOFULVIN], the Inhibition was determined as 7.83% in test [1] and 2.08% in test [2].

As to `CC1Cc2ccccc2N1NC(=O)c1ccc(Cl)c(S(N)(=O)=O)c1` (stereo not given) [INDAPAMIDE], the Inhibition in test [1] is recorded as 5.44%; in test [2], -0.79%.

`CNCCC=C1c2ccccc2CCc2ccccc21.Cl` [NORTRIPTYLINE HYDROCHLORIDE]: the Inhibition in test [1] was 3.19%; in test [2], 4.29%.

On to `CCC1=C(C)CN(C(=O)NCCc2ccc(S(=O)(=O)NC(=O)N[C@H]3CC[C@H](C)CC3)cc2)C1=O` [GLIMEPIRIDE], for which the Inhibition in test [1] is 15.98%; in test [2], 1.16%.
